# Assay results as given in PubChem BioAssay (Tox21).
# Values joined by “and” are separate entries in the source; they are usually repeats but may differ in a detail not shown here. Equal values may be shown once. Results filed as inconclusive are left out. Where a call stands in place of a potency, no number is given. Active and inactive are the calls of the source. Unless noted, calls follow the shape of the full dose curve.
# Legend:
# [1] = Nuclear factor erythroid 2-related factor 2/antioxidant responsive element (Nrf2/ARE) small molecule agonists: qHTS cell viability counter screen in human keratinocytes (AID 1919968; active = well fitted curve in the direction sought with a large enough effect in the repeat runs; an effect the other way counts as inactive or inconclusive; also: nearly all actives have a fitted effect of over 55% in size; also: potency is read from the fitted curve at half-maximal effect)
# Summary of the method: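 Parallel cytotoxicity read: KeratinoSens HaCaT cells, compound treatment 23 h, viability by CellTiter-Fluor fluorescence 1 h post-reagent.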
# [2] = biological target: Gonadotropin-releasing hormone receptor (Homo sapiens) (UniProt P30968); test: Human gonadotropin-releasing hormone receptor (GnRHR) small molecule agonists, calcium flux assay in GnRHR-HEK293 cells (AID 1920063); also: nearly all actives have a fitted effect of over 35% in size
# Summary of the method: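 Calcium flux, agonist mode, human GnRHR stably integrated in HEK293; dye 1 h at 37 C before compound; Ex/Em=480/540 kinetic read, 3 min; 15 concentrations, triplicate.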
# [3] = biological target: KiSS-1 receptor (Homo sapiens) (UniProt Q969F8); test: Human kisspeptin (KISS1R) small molecule agonists, calcium flux assay in KISS1R-HEK293 cells (AID 1920064; active = well fitted curve in the direction sought with a large enough effect in the repeat runs; an effect the other way counts as inactive or inconclusive)
# Summary of the method: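 Triplicate 15-concentration series were applied to dye-loaded human KISS1R HEK293 cells, and agonist-evoked calcium fluorescence was captured for 3 min.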
# [4] = G protein-coupled receptor (GPCR) small molecule agonists, calcium flux assay: HEK293 wild type cell line counter screen (AID 1920065)
# Summary of the method: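 Non-specific calcium responders were flagged by adding DMSO-dissolved compounds to dye-loaded cells and reading 480/540 nm fluorescence each second for 3 min; ATP served as positive control.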
# [5] = p53 small molecule agonists, cell-based qHTS assay with human liver microsomes (AID 1963577)
# Summary of the method: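 Compounds act here after metabolic activation: human liver microsomes and NADPH, both at 0.5 mg/mL final, were co-added to p53RE-bla cells. Incubation ran 16 h at 37 C, followed by LiveBLAzer detection.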
# [6] = p53 small molecule agonists, cell-based qHTS assay with rat liver microsomes (AID 1963578)
# Summary of the method: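 Read-out is beta-lactamase reporter fluorescence (LiveBLAzer, 2 h, room temperature, dark) in p53RE-bla cells treated 16 h at 37 C with compound, rat liver microsomes and NADPH, both 0.5 mg/mL final.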
# [7] = p53 small molecule agonists, cell-based qHTS assay with human liver microsomes: qHTS cell viability counter screen (AID 1963579); also: nearly all actives have a fitted effect of over 45% in size
# Summary of the method: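 Cells carrying the p53 response-element beta-lactamase reporter are treated for 16 h at 37 C with test compounds in the presence of human liver microsomes and NADPH (both 0.5 mg/mL final); ATP-based CellTiter-Glo luminescence then reports viability.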
# [8] = p53 small molecule agonists, cell-based qHTS assay with rat liver microsomes: qHTS cell viability counter screen (AID 1963580); also: nearly all actives have a fitted effect of over 45% in size
# Summary of the method: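 Counter screen for cytotoxicity under metabolic activation: rat liver microsomes and NADPH, 0.5 mg/mL final each, added with compounds to p53RE-bla HCT-116 cells; 16 h at 37 C, then ATP luminescence read.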
# [9] = p53 small molecule agonists, cell-based qHTS assay: qHTS cell viability counter screen (AID 1963581); also: nearly all actives have a fitted effect of over 45% in size
# Summary of the method: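 Multiplexed with the reporter read, a CellTiter-Glo step (30 min, room temperature) gauges ATP-based viability of HCT-116 p53RE-bla cells after 16 h compound incubation at 37 C.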
# [10] = p53 small molecule agonists, cell-based qHTS assay (AID 1963582; active = well fitted activation curve with a large enough effect in the signal ratio in the repeat runs, not every such curve was filed as active; the % refers to the signal ratio)
# Summary of the method: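 Beta-lactamase reporter cells (p53RE-bla) treated with compounds for 16 h at 37 C; FRET substrate, 2 h, room temperature; fluorescence intensity.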
# [11] = biological target: 5-hydroxytryptamine receptor 2A (Homo sapiens) (UniProt P28223); test: 5-hydroxytryptamine receptor 2A (HTR2A) small molecule antagonists, cell-based qHTS assay (AID 1963586); also: nearly all actives have a fitted effect of over 45% in size
# Summary of the method: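 CHO cells stably expressing human HTR2A were plated for 18 h at 37 C, then loaded with calcium dye for 1 h. Compounds were preincubated 5 min at room temperature before DOI (4 nM solution) was added. Kinetic fluorescence was read for 3 min.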
# [12] = biological target: 5-hydroxytryptamine receptor 2A (Homo sapiens) (UniProt P28223); test: 5-hydroxytryptamine receptor 2A (HTR2A) small molecule agonists, cell-based qHTS assay (AID 1963587); also: nearly all actives have a fitted effect of over 30% in size
# Summary of the method: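 HTR2A-CHO cells, plated 18 h at 37 C/5% CO2, dye-loaded 1 h at 37 C; compounds in DMSO added by pin tool (agonist mode). Intracellular calcium flux read as kinetic fluorescence on FDSS over 2 min at 1 s intervals.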
# [13] = biological target: Muscarinic acetylcholine receptor M1 (Homo sapiens) (UniProt P11229); test: Cholinergic receptor muscarinic 1 (CHRM1) small molecule antagonists, cell-based qHTS assay (AID 1963588); also: nearly all actives have a fitted effect of over 40% in size
# Summary of the method: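 Compounds were tested at 15 concentrations in three independent runs. Dye-loaded CHRM1-CHO cells were exposed 5 min at room temperature before stimulation by acetylcholine added at 50nM. Intracellular calcium was read kinetically on FDSS for 3 min.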
# [14] = biological target: Muscarinic acetylcholine receptor M1 (Homo sapiens) (UniProt P11229); test: Cholinergic receptor muscarinic 1 (CHRM1) small molecule agonists, cell-based qHTS assay (AID 1963589); also: nearly all actives have a fitted effect of over 35% in size
# Summary of the method: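 qHTS, 15-point titration, 3 independent runs: compounds pin-transferred onto dye-loaded CHRM1-CHO cells (human M1), calcium fluorescence followed every second to detect agonism.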
# [15] = cAMP Responsive Elements (CRE) small molecule agonists, cell-based qHTS assay (AID 1963590)
# Summary of the method: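 Quantitative HTS for CRE agonists: HEK 293T CRE-bla cells, overnight plating, 3 h compound incubation at 37 C/5% CO2, then 2 h room-temperature LiveBLAzer B/G FRET substrate loading.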
# [16] = cAMP Responsive Elements (CRE) small molecule antagonists, cell-based qHTS assay (AID 1963591; active = well fitted inhibition curve with a large enough effect in the signal ratio in the repeat runs, not every such curve was filed as active; the % refers to the signal ratio)
# Summary of the method: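 Fluorescence intensity from cleaved LiveBLAzer B/G substrate (2 h, room temperature) quantified CRE-bla activity in HEK 293T cells exposed 3 h to compound with 0.25 uM final NKH477.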
# [17] = biological target: Beta-2 adrenergic receptor (Homo sapiens) (UniProt P07550); test: Adrenergic beta2 receptor (ADRB2) small molecule agonists, cell-based qHTS assay (AID 1963593);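 also: CHO cells stably overexpressing human ADRB2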
# Summary of the method: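 CHO cells stably over-expressing ADRB2 were plated overnight at 37C, then dosed with compounds plus a stimulation mix containing 100uM IBMX and 25uM Ro-20-1724 for 0.5hr at room temperature. cAMP was measured by HTRF competition, 1hr.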
# [18] = biological target: D(2) dopamine receptor (Homo sapiens) (UniProt P14416); test: Dopamine D2 receptor (DRD2) small molecule agonists, cell-based qHTS assay (AID 1963594); also: nearly all actives have a fitted effect of over 35% in size
# Summary of the method: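 HEK293 cells stably expressing DRD2 were cultured 24 h at 37 C, then given Ro20-1724 (0.1 mM final) and compounds for 10 min at room temperature. NKH477 (200nM) was then added for 30 min. cAMP was read by HTRF.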
# [19] = biological target: D(2) dopamine receptor (Homo sapiens) (UniProt P14416); test: Dopamine D2 receptor (DRD2) small molecule antagonists, cell-based qHTS assay (AID 1963595; active = well fitted inhibition curve with a large enough effect in the signal ratio in the repeat runs, with a control signal flat; the % refers to the signal ratio)
# Summary of the method: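 Cells were plated and grown for 24 h at 37 °C. Ro20-1724 (0.1 mM final) went in first, then compound for 10 min. NKH477 (200 nM) with quinpirole (12 nM) followed for 30 min at RT, then HTRF detection reagents for 1 h.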
# [20] = biological target: Beta-2 adrenergic receptor (Homo sapiens) (UniProt P07550); test: Adrenergic beta2 receptor (ADRB2) small molecule antagonists, cell-based qHTS assay (AID 1963592); also: series mostly up to about 92 µM; nearly all actives have a fitted effect of over 50% in size
# Summary of the method: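 Assay format: CHO-ADRB2 cells, 18-20hr seeding at 37C/5% CO2, then compound plus 1nM isoproterenol agonist mix for 0.5hr RT. Homogeneous time-resolved fluorescence cAMP detection after 1hr, expressed as 665/615 nm ratio.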
# Sequence of KiSS-1 receptor (Homo sapiens) (Q969F8 whole entry, looked up): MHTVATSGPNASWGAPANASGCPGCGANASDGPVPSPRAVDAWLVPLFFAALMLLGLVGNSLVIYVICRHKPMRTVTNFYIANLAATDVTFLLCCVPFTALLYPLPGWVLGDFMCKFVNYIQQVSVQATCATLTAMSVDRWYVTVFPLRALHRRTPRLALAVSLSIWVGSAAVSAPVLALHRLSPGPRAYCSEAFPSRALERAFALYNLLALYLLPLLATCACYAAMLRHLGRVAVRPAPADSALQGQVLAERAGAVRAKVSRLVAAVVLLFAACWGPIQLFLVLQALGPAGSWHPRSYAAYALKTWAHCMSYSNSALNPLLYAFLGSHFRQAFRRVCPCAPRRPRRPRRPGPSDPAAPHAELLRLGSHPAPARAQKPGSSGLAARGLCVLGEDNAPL
# Sequence of 5-hydroxytryptamine receptor 2A (Homo sapiens) (P28223 whole entry, looked up): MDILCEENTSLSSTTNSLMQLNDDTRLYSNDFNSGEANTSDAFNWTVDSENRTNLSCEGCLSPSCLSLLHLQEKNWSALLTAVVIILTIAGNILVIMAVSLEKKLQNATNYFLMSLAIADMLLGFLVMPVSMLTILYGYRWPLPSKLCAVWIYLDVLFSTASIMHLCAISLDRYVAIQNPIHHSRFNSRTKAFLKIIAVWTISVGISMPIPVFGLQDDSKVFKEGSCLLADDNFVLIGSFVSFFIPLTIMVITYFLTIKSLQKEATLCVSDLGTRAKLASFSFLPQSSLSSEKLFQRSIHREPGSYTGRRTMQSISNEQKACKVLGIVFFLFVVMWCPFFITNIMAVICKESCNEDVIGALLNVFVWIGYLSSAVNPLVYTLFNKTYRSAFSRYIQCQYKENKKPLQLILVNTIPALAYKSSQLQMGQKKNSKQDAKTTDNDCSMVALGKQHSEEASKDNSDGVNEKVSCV
# Sequence of Beta-2 adrenergic receptor (Homo sapiens) (P07550 whole entry, looked up): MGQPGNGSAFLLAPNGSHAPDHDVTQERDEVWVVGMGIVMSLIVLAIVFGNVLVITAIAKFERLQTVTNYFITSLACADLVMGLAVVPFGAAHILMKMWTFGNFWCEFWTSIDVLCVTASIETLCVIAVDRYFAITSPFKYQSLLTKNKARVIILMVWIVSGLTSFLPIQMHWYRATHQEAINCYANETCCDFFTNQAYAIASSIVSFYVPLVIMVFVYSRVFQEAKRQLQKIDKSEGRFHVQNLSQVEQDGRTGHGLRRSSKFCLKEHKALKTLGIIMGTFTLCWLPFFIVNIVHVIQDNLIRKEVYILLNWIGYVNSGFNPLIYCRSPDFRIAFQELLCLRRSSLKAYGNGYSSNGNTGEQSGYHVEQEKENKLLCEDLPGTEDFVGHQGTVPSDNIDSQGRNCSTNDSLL
# Sequence of D(2) dopamine receptor (Homo sapiens) (P14416 whole entry, looked up): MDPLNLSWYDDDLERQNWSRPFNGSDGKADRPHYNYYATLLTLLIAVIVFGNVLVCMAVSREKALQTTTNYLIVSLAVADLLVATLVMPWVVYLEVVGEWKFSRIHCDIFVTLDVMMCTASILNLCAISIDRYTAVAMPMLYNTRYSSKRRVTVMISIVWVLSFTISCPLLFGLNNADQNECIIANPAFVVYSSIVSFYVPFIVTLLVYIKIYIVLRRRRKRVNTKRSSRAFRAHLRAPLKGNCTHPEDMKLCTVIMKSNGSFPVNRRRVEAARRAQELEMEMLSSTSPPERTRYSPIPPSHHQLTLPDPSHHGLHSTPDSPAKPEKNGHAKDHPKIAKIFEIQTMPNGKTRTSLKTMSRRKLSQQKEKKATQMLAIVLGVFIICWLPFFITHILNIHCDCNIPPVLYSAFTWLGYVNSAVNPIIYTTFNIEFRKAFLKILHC
# Sequence of Gonadotropin-releasing hormone receptor (Homo sapiens) (P30968 whole entry, looked up): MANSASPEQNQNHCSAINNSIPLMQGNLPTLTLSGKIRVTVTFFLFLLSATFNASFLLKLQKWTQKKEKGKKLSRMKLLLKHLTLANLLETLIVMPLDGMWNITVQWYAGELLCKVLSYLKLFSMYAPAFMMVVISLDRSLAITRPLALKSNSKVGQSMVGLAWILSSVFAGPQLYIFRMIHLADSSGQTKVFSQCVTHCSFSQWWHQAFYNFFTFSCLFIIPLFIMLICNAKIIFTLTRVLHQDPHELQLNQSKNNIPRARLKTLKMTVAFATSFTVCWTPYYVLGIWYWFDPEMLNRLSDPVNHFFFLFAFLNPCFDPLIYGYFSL
# Sequence of Muscarinic acetylcholine receptor M1 (Homo sapiens) (P11229 whole entry, looked up): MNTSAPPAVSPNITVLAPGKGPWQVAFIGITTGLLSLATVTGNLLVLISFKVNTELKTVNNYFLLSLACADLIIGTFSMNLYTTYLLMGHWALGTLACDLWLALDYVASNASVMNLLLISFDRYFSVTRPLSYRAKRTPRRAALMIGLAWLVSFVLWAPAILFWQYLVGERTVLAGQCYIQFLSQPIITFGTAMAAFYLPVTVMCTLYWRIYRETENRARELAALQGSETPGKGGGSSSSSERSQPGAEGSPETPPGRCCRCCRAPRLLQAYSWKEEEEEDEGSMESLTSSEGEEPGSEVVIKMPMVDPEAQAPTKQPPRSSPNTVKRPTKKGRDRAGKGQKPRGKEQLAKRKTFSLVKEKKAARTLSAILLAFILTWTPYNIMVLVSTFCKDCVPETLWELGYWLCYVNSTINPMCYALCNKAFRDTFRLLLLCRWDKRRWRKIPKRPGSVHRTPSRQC
SMILES,Potency [1],Potency [2],Potency [3],Potency [4],Potency [5],Potency [6],Potency [7],Potency [8],Potency [9],Potency [10],Potency [11],Potency [12],Potency [13],Potency [14],Potency [15],Potency [16],Potency [17],Potency [18],Potency [19],Potency [20]
COCC(C)N (stereo not given),inactive,inactive,inactive,inactive,inactive,inactive,inactive,inactive,inactive,inactive,inactive,inactive,inactive,inactive,inactive,inactive,inactive,inactive,inactive,–
CCc1ccc(O)cc1,inactive,inactive,inactive,inactive,inactive,inactive,inactive,inactive,–,inactive,inactive,inactive,inactive,inactive,–,inactive,inactive,inactive,inactive,inactive
CC(C)(CO)COC(=O)C(C)(C)CO,inactive,inactive,inactive,inactive,inactive,inactive,inactive,inactive,inactive,inactive,inactive,inactive,–,–,inactive,inactive,–,inactive,inactive,inactive
c1ccc2c(c1)ccc1cc3c(ccc4ccccc43)cc12,inactive,inactive,inactive,inactive,inactive,inactive,–,inactive,inactive,inactive,inactive,inactive,inactive,inactive,inactive,inactive,inactive,inactive,inactive,inactive
CCCCOC(=O)CCCCCCCCC(=O)OCCCC,inactive,inactive,inactive,inactive,inactive,inactive,inactive,inactive,inactive,inactive,inactive,inactive,inactive,inactive,inactive,inactive,–,inactive,inactive,–
O=C(O)c1[nH]n(-c2ccc(S(=O)(=O)O)cc2)c(=O)c1N=Nc1ccc(S(=O)(=O)O)cc1,24.4 µM (active) and 45.4 µM (active),inactive,inactive,inactive,inactive,inactive,inactive,inactive,inactive,inactive,inactive,inactive,inactive,–,inactive,inactive,inactive,inactive,–,inactive
Nc1ccc(Cl)cc1Cl,inactive,inactive,inactive,inactive,inactive,inactive,inactive,–,–,inactive,inactive,inactive,inactive,–,inactive,inactive,–,inactive,inactive,inactive
